# Source: PubChem
# KB-V1 MDR tox: kills drug-selected multidrug resistant KB-V1 cells | KB-V1 MDR cells viability, CellTiter-Glo, 72 h | Potency, µM (top dose mostly 46.1 µM), hits mostly cytotoxic | 400,000 tested, 3.4% active | AID 1347076; further: potency means the concentration at half of the fitted maximal effect; nearly all actives have a fitted effect of over 60% in size
#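 Cytotoxicity toward P-gp-expressing KB-V1 cells was determined as loss of CellTiter-Glo luminescence after 72 h at 37 degrees C. Compounds were tested in quantitative HTS format across a concentration range, with curves fitted to normalized data.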
# Nrf2 inh: Nrf2 pathway inhibition; A549 ARE-Fluc reporter, luciferase luminescence, 18-24 h; Potency, µM (series often up to 46 µM), inactives show at the top dose activity change, negative = inhibition, most hits filed as inhibitors; 360,000 tested, 2.1% active; AID 504444; further: potency means the concentration at half of the fitted maximal effect; nearly all actives have a fitted effect of over 60% in size
#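 Nrf2 function is reported as luminescence of an ARE-controlled luciferase in A549 cells. Compounds were tested at several concentrations, and a CellTiter-Fluor read on the same wells flagged cytotoxicity.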
# PI4K2A block: PI4K2A (human) kinase inhibition; AID 1346378; purified PI4K2A, ADP-Glo luminescence, 1 h; hits give low values; 420,000 tested, 0.13% active; Q9BTU6; activity change, negative = inhibition, % at 76.9 µM; in the data active means activity change below about -50%; inconclusive means mostly about -30% to -49%;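 further: -100% = wells without enzyme as full effect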
# Target sequence (Q9BTU6 whole entry, looked up): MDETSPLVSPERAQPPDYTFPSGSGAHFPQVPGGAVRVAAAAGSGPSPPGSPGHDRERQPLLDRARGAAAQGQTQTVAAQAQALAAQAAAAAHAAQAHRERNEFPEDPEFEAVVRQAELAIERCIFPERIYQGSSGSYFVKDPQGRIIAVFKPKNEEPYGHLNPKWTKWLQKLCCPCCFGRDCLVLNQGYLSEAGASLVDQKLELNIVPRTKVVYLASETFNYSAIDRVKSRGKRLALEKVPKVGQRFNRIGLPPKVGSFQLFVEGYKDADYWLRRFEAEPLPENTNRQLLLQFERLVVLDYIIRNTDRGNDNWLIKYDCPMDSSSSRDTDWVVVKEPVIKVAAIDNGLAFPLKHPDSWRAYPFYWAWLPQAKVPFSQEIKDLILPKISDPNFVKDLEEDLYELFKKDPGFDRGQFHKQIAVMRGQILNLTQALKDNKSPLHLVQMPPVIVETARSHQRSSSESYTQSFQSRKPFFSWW
#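 In this quantitative HTS, ADP production by PI4K2A was quantified luminescently after 1 h at ambient temperature; 100 microM adenosine served as plate-quality control.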
# A549 tox: kills or reduces viability of A549 cells in Nrf2 counter-screen; A549 ARE-Fluc cells, CellTiter-Fluor viability, 18-24 h; Potency, µM (series often up to 46 µM), for inactives: at the top dose activity change, negative = cytotoxicity, usual class: inhibitors; AID 504648; 390,000 tested, 0.16% active; further: potency means the concentration at half of the fitted maximal effect
#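 A549 ARE_Fluc cells in 5% FBS OPTI-MEM were exposed to compounds in concentration-response for 18-24 h at 37 deg C. Viability was read by CellTiter-Fluor fluorescence (Ex 405/Em 525) after 30 min, before the luciferase read.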
# KB-3-1 tox: kills parental KB-3-1 adenocarcinoma cells | AID 1347075 | 400,000 tested, 1.4% active | Potency, µM (top dose mostly 46.1 µM), most hits filed as cytotoxic | KB-3-1 viability, CellTiter-Glo ATP luminescence, 72 h; further: potency means the concentration at half of the fitted maximal effect; nearly all actives have a fitted effect of over 60% in size
#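 Cytotoxicity in the drug-sensitive parental line KB-3-1 was scored as loss of CellTiter-Glo luminescence following 72 h incubation with compound. Values come from curve fitting of normalized concentration-response data.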
# Giardia kill: kills Giardia lamblia | Giardia lamblia trophozoite viability | activity change, % at 7.66 µM, hits read low | 340,000 tested, 0.15% active | AID 540267; in the data active means activity change below about -80%; inconclusive means between about -30% and that limit;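 further: parasites exposed to compound for two days anaerobically before the ATP read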
#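 Trophozoites 100 cells/well + cpd; 48 hrs, 37 deg C, anaerobic. ATPLite 1-Step added, 15-30 min RT, luminescence read (ATP-based viability).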
# Active calls of the source: *; i = inactive; ? = inconclusive; · = no result shown. Shown are actives, neighbours in structure and some others; about 5.7% of the full set was active somewhere. Unless noted, the call rests on the fitted dose curve; in most records, active means well fitted curve in the direction sought with a large enough effect; inconclusive means small, poorly fitted or top-dose-only effect, or another doubt; inactive means no such curve, though single readings can be large; an effect the other way counts as inactive or inconclusive. Unless noted, on the % scale 0 is the no-effect control and ±100 the full control effect.
SMILES,KB-V1 MDR tox,Nrf2 inh,PI4K2A block,A549 tox,KB-3-1 tox,Giardia kill
Cc1cc(S(=O)(=O)c2ccc(Cl)cc2)nc(S(=O)(=O)c2ccc(Cl)cc2)c1C#N,?,·,-1,·,9.2µM*,·
Nc1[nH]c(=S)nc2nnsc12,i,·,·,·,?,·
Cc1cccc(NC(=O)COC(=O)c2ccc(S(=O)(=O)N3CCCCCC3)cc2)c1,16µM*,12%,3,-2%,i,-2
COc1ccc(NC(=O)OCCn2c([N+](=O)[O-])cnc2C)cc1,i,-8%,5,0%,?,-87*
O=C(Nc1ccc(F)cc1)OCc1cn(Cc2ccccc2Cl)nn1,·,·,5,·,·,·
CC1CCC(C(C)C)C(OCC(O)CNC(C)(C)C)C1 (centres undefined),i,16%,-3,4%,i,5
O=C(c1cnc2cc(-c3ccccc3)nn2c1)c1cc([N+](=O)[O-])ccc1O,i,?,0,?,?,·
O=C1CCc2cc(S(=O)(=O)Nc3ccc(Cl)cc3)ccc2N1,·,?,·,-5%,·,·
CN(Cc1ccc(C(C)(C)C)cc1)C(=O)C1CCN(C(=O)Nc2ccccc2)CC1,i,21µM*,1,-16%,?,9
CCCCCC1Nc2cc(C(F)(F)F)c(S(N)(=O)=O)cc2S(=O)(=O)N1 (centres undefined),·,·,-2,·,·,·
Cc1ccc(S(=O)(=O)N2CCC(C(=O)Nc3ccc(S(=O)(=O)N4CCOCC4)cc3)CC2)cc1,16µM*,?,-2,-3%,23µM*,-6
Cc1cccc(OCCn2c(CCNC(=O)C3CCCCC3)nc3ccccc32)c1,i,?,·,-3%,i,18
CC(=O)c1cccc(NC(=O)/C=C/c2ccc([N+](=O)[O-])s2)c1,21µM*,?,-1,?,?,2
Cc1ccc(S(=O)(=O)N2CCn3cccc3C2C)cc1 (centres undefined),13µM*,-5%,-1,10%,i,11
Cn1c(=O)n(CCc2ccccc2)c(=O)c2c1nc1n2CCN1c1ccc(Cl)cc1,·,9%,-3,2%,·,·
O=C(Nc1ccc(Br)cc1)c1ccc(F)c(S(=O)(=O)NCc2cccs2)c1,?,12µM*,3,-3%,?,7
Cc1ccc(C)c(S(=O)(=O)N2CCN(C(=O)CNC(=O)c3ccc4ccccc4c3)CC2)c1,23µM*,?,4,-23%,?,-11
COc1ccc(C(=O)/C=C2\Sc3ccccc3N2C)cc1,?,?,-13,-12%,i,-23
CCN(CC)c1ccc(NC(=O)Nc2cccc(C(C)=O)c2)cc1,i,15µM*,1,-1%,i,-29
CCOc1ccc(N(CC(=O)N2CCC(Cc3ccccc3)CC2)S(C)(=O)=O)cc1,?,26µM*,-2,-7%,i,-5
CCc1cccc(NC(=O)c2cc3c(=O)n(Cc4ccc(OC)cc4)ccc3nc2C)c1,i,-17%,-1,0%,i,·
COC(=O)c1nnn(-c2nonc2N)c1CN1CCc2ccccc21,?,-21%,0,?,23µM*,27
COc1ccc(-c2cnc3c(NC=O)cc(-c4ccccc4)cn23)cc1OC,1.6µM*,·,-4,·,1.2µM*,·
c1ccc(-c2nnc(OCc3cccnc3)c3ccccc23)cc1,i,-6%,-17,-1%,i,40
COc1ccc(N2CCN(CC(=O)Nc3sccc3C#N)CC2)cc1,16µM*,5%,-5,8%,i,7
SMILES,KB-V1 MDR tox,Nrf2 inh,PI4K2A block,A549 tox,KB-3-1 tox,Giardia kill
CCOc1ccccc1NC(=O)CN1C(=O)CC(c2ccc(OC)c(OC)c2)Sc2ccccc21 (centres undefined),18µM*,?,4,-6%,?,·
FC(F)(F)c1ccc(C2[C@H]3CN(Cc4ccc(-c5ccccc5)cc4)[C@H](c4ccccc4)C34CC2(c2cccnc2)C4)cc1 (some centres undefined),i,16%,-4,-3%,?,4
CCC(=O)Nc1cccc(-c2nnc(-c3ccccc3)o2)c1,i,4%,5,-4%,i,-13
CCN(CC)c1ccc2cc(-c3nc4ccccc4[nH]3)c(=O)oc2c1,?,-11%,-2,?,?,-108*
Cc1ccc(S(=O)(=O)N2CCCC(C(=O)Nc3c(C)n(C)n(-c4ccccc4)c3=O)C2)cc1 (centres undefined),·,·,1,·,·,·
O=C1OC(=O)c2cc([N+](=O)[O-])ccc21,i,-10%,-4,-7%,i,19
Cc1cc(Nc2ccccc2C)n2nc(Cc3ccc(Cl)cc3)nc2n1,i,-15%,3,0%,i,·
Cc1cc(N2CCN(C)CC2)nc2ccc(NC(=O)Nc3ccccc3Cl)cc12,i,?,-2,-13%,?,·
O=[S+]([O-])(c1c(F)cccc1F)N1CCN([S+](=O)([O-])c2cccc3nonc23)CC1,·,14%,·,-2%,·,·
CCOC(=O)c1cc2c(C)n(-c3ccc(C)cc3)c(C)c2ccc1=O,5.8µM*,?,0,?,21µM*,?
COc1cc(-c2nnc(SCC(=O)NN=Cc3c[nH]c4ccccc34)n2-c2ccccc2)cc(OC)c1OC,·,·,-6,·,·,·
COc1ccc2cc(/C=C3\SC(=S)NC3=O)c(N3CCOCC3)nc2c1,?,21µM*,-4,18µM*,?,-13
C/C(=N\NC(=O)C1CCCN(S(=O)(=O)c2ccccc2)C1)c1ccncc1 (centres undefined),i,5%,-1,2%,i,6
O=[S+]([O-])([O-])c1ccc2c(c1)cc([S+](=O)([O-])[O-])c1nn(-c3ccc(/C=C/c4ccc(-n5nc6c([S+](=O)([O-])[O-])cc7cc([S+](=O)([O-])[O-])ccc7c6n5)cc4[S+](=O)([O-])[O-])c([S+](=O)([O-])[O-])c3)nc12,i,0%,·,8%,?,-20
O=C(NCN1CCN(c2ccccc2)CC1)c1cnccn1,?,14%,7,0%,i,18
O=S(=O)(c1ccc(F)cc1)N1CCC(n2c(C(F)(F)F)nc3cccnc32)CC1,i,21µM*,0,-1%,i,·
